Assay results: PubChem BioAssay (EPA / NIEHS)
Records with an inconclusive call do not appear. Calls of active or inactive are those of the source. How the source made its calls, unless noted: active means hit-call score of the fitted dose curve at least 0.9, where 1 is the maximum; inconclusive means response in the unintended direction; inactive means score below 0.9.

Tests used:
[1] = ATG_NRF2_ARE_CIS: Attagene CIS-FACTORIAL HepG2 Assay for human Nuclear Factor Erythroid 2 Related Factor 2 (NFR2) response to Antioxidant Response Elements (ARE) (AID 2282992; active means hit-call score of the fitted dose curve at least 0.9, where 1 is the maximum; inactive means score below 0.9;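 on AC50: reporter mRNA level measured by RT-PCR and capillary electrophoresis fluorescence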); conditions: HepG2 Attagene ARE/NRF2 reporter, transcription factor activity; actives raise or lower the signal
Procedure, shortened: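 Endogenous transcription factor activity in human liver HepG2 cells is tracked via a cis-element-driven reporter within a multiplexed set. mRNA induction is read by RT-PCR and capillary electrophoresis after 24 h, with DMSO as baseline.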

[2] = ATG_Oct_MLP_CIS: Attagene CIS-FACTORIAL HepG2 Assay for human Octamer-Binding Transcription Factor (Oct) (AID 2282993; active means hit-call score of the fitted dose curve at least 0.9, where 1 is the maximum; inactive means score below 0.9); conditions: HepG2 Attagene cis-factorial Oct reporter, mRNA; actives raise or lower the signal
Procedure, shortened: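 HepG2 cells transiently transfected with cis-promoter-driven multiplexed reporter transcription units, dosed for 24 h. Reporter mRNA quantified by RT-PCR, fluorescent labelling, HpaI digestion and capillary electrophoresis; bidirectional fits versus DMSO baseline.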

[3] = molecular target: Cellular tumor antigen p53 (Homo sapiens) (UniProt P04637); experiment: ATG_p53_CIS: Attagene CIS-FACTORIAL HepG2 Assay for human p53 Transcription Factor (AID 2282994; active means hit-call score of the fitted dose curve at least 0.9, where 1 is the maximum; inactive means score below 0.9); conditions: HepG2 p53 cis-element reporter, Attagene mRNA; actives raise or lower the signal
Procedure, shortened: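 Steps: transfect HepG2 with multiplexed cis reporter constructs; dose chemicals 24 h; extract RNA, reverse-transcribe, PCR-amplify reporter sequences; FAM-label, HpaI-digest, resolve fragments by CE. Activity fitted both directions relative to DMSO.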

[4] = molecular target: Peroxisome proliferator-activated receptor gamma (Homo sapiens) (UniProt P37231); experiment: ATG_PPARg_TRANS: Attagene TRANS-FACTORIAL HepG2 Assay for human Peroxisome Proliferator-activated Receptor-gamma (PPARg) (AID 2283007)
Procedure, shortened: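 Read-out: reporter mRNA induction, detected by fluorescence after RT-PCR and capillary electrophoresis. Transiently transfected human HepG2 liver cells carrying a chimeric NR-Gal4 construct were dosed for 24 h; activity was fitted upward relative to DMSO.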

[5] = molecular target: Nuclear receptor subfamily 1 group I member 2 (Homo sapiens) (UniProt O75469); experiment: ATG_PXR_TRANS: Attagene TRANS-FACTORIAL HepG2 Assay for human Pregnane X Receptor (PXR) (AID 2283008)
Procedure, shortened: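 HepG2 transfected (FuGene 6) with GAL4-UAS reporter units + PXR-Gal4 chimera; dosed 24 h. Total RNA → oligo(dT) RT → PCR → 6-FAM primer extension → HpaI cut → CE. Gain-of-signal vs DMSO.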

[6] = molecular target: Retinoic acid receptor RXR-alpha (Homo sapiens) (UniProt P19793); experiment: ATG_RXRa_TRANS: Attagene TRANS-FACTORIAL HepG2 Assay for human Retinoid X Receptor alpha (RXRa) (AID 2283012)
Procedure, shortened: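 Read-out: fluorescent reporter-transcript fragments quantified by capillary electrophoresis after RT-PCR. Transiently transfected HepG2 cells carrying GAL4-UAS reporters and NR-GAL4 chimeras were exposed to chemical for 24 h; activity scored as increase over DMSO.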

[7] = molecular target: human Retinoid X Receptor beta (RXRb), RXRB (gene 6257) (UniProt P28702); experiment: ATG_RXRb_TRANS: Attagene TRANS-FACTORIAL HepG2 Assay for human Retinoid X Receptor beta (RXRb) (AID 2283013)
Procedure, shortened: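 Read-out: reporter mRNA induction via RT-PCR plus capillary electrophoresis fluorescence, analysed as signal increase relative to DMSO. Cells were human HepG2, transiently transfected with GAL4-UAS reporter constructs and chimeric receptor-Gal4 fusions, dosed for 24 h.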

[8] = BSK_3C_TissueFactor: BioMAP Diversity Plus: 3C Assay for Tissue Factor Biomarker Activity (AID 2282997; active means hit-call score of the fitted dose curve at least 0.9, where 1 is the maximum; inactive means score below 0.9); conditions: BioMAP 3C HUVEC, tissue factor biomarker readout; actives raise or lower the signal
Procedure, shortened: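 Tissue factor on primary human umbilical vein endothelium was read by ELISA 24 h after dosing, gain or loss relative to DMSO. Cytotoxicity ran alongside via SRB (0.1%, TCA-fixed, 560 nm).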

[9] = BSK_3C_VCAM1: BioMAP Diversity Plus: 3C Assay for Vascular cell adhesion molecule 1 (VCAM1) Biomarker Activity (AID 2282999; active means hit-call score of the fitted dose curve at least 0.9, where 1 is the maximum; inactive means score below 0.9); conditions: BioMAP 3C HUVEC, VCAM1 ELISA, cytokine-stimulated; actives raise or lower the signal
Procedure, shortened: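 Activity fitted in both directions relative to DMSO, with ELISA measurement of the surface marker on primary HUVEC (3C) at 24 h post-treatment; parallel SRB staining (0.1% SRB, TCA-fixed, 560 nm) flagged overt cytotoxicity.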

[10] = molecular target: human Peroxisome Proliferator-activated Receptor alpha (PPARa), PPARA (gene 5465) (UniProt Q07869); experiment: ATG_PPARa_TRANS: Attagene TRANS-FACTORIAL HepG2 Assay for human Peroxisome Proliferator-activated Receptor alpha (PPARa) (AID 2283001);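 on AC50: potency for gain of reporter signal over DMSO so agonist or activator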
Procedure, shortened: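 Transfected HepG2 cells treated with test chemical for 24 h. RNA isolated, reverse-transcribed with oligo(dT), PCR-amplified, FAM-labelled and HpaI-digested. Fragments sized by capillary electrophoresis; gain-of-signal fit relative to DMSO.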

[11] = read-out: Intercellular Adhesion Molecule 1 (ICAM1), ICAM1 (gene 3383); experiment: BSK_3C_ICAM1: BioMAP Diversity Plus: 3C Assay for Intercellular Adhesion Molecule 1 (ICAM1) Biomarker Activity (AID 2283003; active means hit-call score of the fitted dose curve at least 0.9, where 1 is the maximum; inactive means score below 0.9); conditions: primary human endothelial cells (HUVEC); actives raise or lower the signal
Procedure, shortened: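 ELISA read-out of ICAM-1; HUVEC (primary human), 3C system, 24 h post-dosing; bidirectional fit vs DMSO baseline.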

[12] = BSK_3C_Proliferation: Cell Proliferation Assessment in the BioMAP Diversity Plus: 3C Assay (AID 2283006; active means hit-call score of the fitted dose curve at least 0.9, where 1 is the maximum; inactive means score below 0.9;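 on AC50: potency may reflect either rise or fall in cell number versus DMSO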); conditions: primary human endothelial cells (HUVEC)
Procedure, shortened: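 HUVEC, sub-confluent; 48 h chemical exposure; 10% TCA fix, 0.1% SRB stain, A560 total protein. Gain or loss of signal fitted both directions vs DMSO control.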

[13] = molecular target: human RAR-related Orphan Receptor beta (RORb), RORB (gene 6096) (UniProt Q92753); experiment: ATG_RORb_TRANS: Attagene TRANS-FACTORIAL HepG2 Assay for human RAR-related Orphan Receptor beta (RORb) (AID 2283010)
Procedure, shortened: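 HepG2, transient MRTU transfection (GAL4-UAS reporters, exogenous NR-Gal4 chimeras); 24 h compound exposure; total RNA → RT-PCR → 6-FAM primer extension → HpaI digest → CE fluorescence. Positive direction vs DMSO baseline.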

[14] = molecular target: human Retinoic Acid Receptor beta (RARb), RARB (gene 5915) (UniProt P10826); experiment: ATG_RARb_TRANS: Attagene TRANS-FACTORIAL HepG2 Assay for human Retinoic Acid Receptor beta (AID 2283004)
Procedure, shortened: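 Induction of reporter mRNA from a chimeric RARb-Gal4 construct was measured by RT-PCR, FAM labelling, HpaI digestion and capillary electrophoresis. Measurements followed 24 h compound treatment of transiently transfected human HepG2 liver cells, with DMSO as baseline.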

[15] = molecular target: Retinoic acid receptor alpha (Homo sapiens) (UniProt P10276); experiment: ATG_RARa_TRANS: Attagene TRANS-FACTORIAL HepG2 Assay for human Retinoic Acid Receptor alpha (RARa) (AID 2283005)
Procedure, shortened: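 Reporter transcripts, measured by RT-PCR with fluorescent labeling and capillary electrophoresis after 24 h dosing, reflect activity of an exogenous human RARa–GAL4 fusion in transiently transfected HepG2. Fitted for increase relative to DMSO.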

[16] = molecular target: human Retinoic Acid Receptor gamma (RARg), RARG (gene 5916) (UniProt P13631); experiment: ATG_RARg_TRANS: Attagene TRANS-FACTORIAL HepG2 Assay for human Retinoic Acid Receptor gamma (RARg) (AID 2283009)
Procedure, shortened: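 Readout: reporter transcript levels via RT-PCR, 6-FAM primer-extension labelling, HpaI digestion and capillary electrophoresis. Cells: HepG2 carrying transfected RARg-GAL4 chimera plus UAS reporter set. Dosing 24 h; DMSO negative control.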

[17] = BSK_4H_Eotaxin3: BioMAP Diversity Plus: 4H Assay for Eotaxin 3 Biomarker Activity (AID 2283000; active means hit-call score of the fitted dose curve at least 0.9, where 1 is the maximum; inactive means score below 0.9;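 further: CCL26 protein level quantified by ELISA in parallel with SRB cytotoxicity check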); conditions: primary human endothelial cells (HUVEC); actives raise or lower the signal
Procedure, shortened: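 Human umbilical vein endothelial cells (BSK_4H system) dosed with test chemical; Eotaxin-3 (CCL26) measured by ELISA 24 h after dosing. Bidirectional curve fitting relative to DMSO negative control as baseline.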

[18] = molecular target: human RAR-related Orphan Receptor gamma (RORg), RORC (gene 6097) (UniProt P51449); experiment: ATG_RORg_TRANS: Attagene TRANS-FACTORIAL HepG2 Assay for human RAR-related Orphan Receptor gamma (RORg) (AID 2283011)
Procedure, shortened: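 Reporter transcripts from a transfected RORg-GAL4 chimera in HepG2 cells were quantified 24 h after dosing by RT-PCR, 6-FAM labelling, HpaI digestion and capillary electrophoresis; increases over DMSO baseline were fitted.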

[19] = BSK_3C_uPAR: BioMAP Diversity Plus: 3C Assay for Urokinase-type plasminogen activator receptor (uPAR) Biomarker Activity (AID 2282998; active means hit-call score of the fitted dose curve at least 0.9, where 1 is the maximum; inactive means score below 0.9); conditions: BioMAP 3C HUVEC, uPAR biomarker ELISA; actives raise or lower the signal
Procedure, shortened: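 Human umbilical vein endothelial primary cells were exposed to test chemical for 24 h. Cell-surface uPAR was then quantified by ELISA, and responses were fitted bidirectionally against DMSO as negative control and baseline.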

[20] = molecular target: human Peroxisome Proliferator-activated Receptor delta (PPARd), PPARD (gene 5467) (UniProt Q03181); experiment: ATG_PPARd_TRANS: Attagene TRANS-FACTORIAL HepG2 Assay for human Peroxisome Proliferator-activated Receptor delta (PPARd) (AID 2283002)
Procedure, shortened: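 Cell-based TRANS reporter: HepG2, transient MRTU transfection, 24 h exposure. Readout = reporter mRNA (RT-PCR/CE, 6-FAM). Gain-of-signal fit vs DMSO control.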

Measured: AC50

Sequence of Retinoic acid receptor alpha (Homo sapiens) (P10276 whole entry, looked up, the tested form may be a part): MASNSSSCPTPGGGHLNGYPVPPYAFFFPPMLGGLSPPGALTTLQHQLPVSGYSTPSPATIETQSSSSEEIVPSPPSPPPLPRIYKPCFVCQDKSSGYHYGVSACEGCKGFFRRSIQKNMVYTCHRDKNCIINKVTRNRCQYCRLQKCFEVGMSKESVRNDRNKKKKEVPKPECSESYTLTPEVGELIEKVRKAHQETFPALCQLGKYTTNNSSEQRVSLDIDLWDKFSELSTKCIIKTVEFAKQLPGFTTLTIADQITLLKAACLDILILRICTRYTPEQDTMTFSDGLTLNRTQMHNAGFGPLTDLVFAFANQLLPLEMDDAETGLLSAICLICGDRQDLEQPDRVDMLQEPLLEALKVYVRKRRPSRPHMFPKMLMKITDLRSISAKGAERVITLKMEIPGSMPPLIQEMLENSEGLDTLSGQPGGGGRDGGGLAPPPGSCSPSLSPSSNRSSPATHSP
Sequence of Nuclear receptor subfamily 1 group I member 2 (Homo sapiens) (O75469 whole entry, looked up, the tested form may be a part): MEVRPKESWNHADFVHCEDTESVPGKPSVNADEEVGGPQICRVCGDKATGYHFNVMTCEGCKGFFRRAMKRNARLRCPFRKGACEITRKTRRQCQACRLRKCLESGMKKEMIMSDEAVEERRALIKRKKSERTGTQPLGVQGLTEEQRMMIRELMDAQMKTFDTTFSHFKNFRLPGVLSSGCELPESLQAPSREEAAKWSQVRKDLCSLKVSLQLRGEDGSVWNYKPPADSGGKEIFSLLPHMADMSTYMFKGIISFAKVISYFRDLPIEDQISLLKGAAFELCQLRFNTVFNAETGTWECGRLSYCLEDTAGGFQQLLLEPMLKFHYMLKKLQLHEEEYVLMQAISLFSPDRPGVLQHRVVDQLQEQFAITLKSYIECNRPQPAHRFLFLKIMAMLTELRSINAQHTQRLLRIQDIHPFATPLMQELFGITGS
Sequence of human RAR-related Orphan Receptor beta (RORb), RORB (gene 6096) (Q92753 whole entry, looked up, the tested form may be a part): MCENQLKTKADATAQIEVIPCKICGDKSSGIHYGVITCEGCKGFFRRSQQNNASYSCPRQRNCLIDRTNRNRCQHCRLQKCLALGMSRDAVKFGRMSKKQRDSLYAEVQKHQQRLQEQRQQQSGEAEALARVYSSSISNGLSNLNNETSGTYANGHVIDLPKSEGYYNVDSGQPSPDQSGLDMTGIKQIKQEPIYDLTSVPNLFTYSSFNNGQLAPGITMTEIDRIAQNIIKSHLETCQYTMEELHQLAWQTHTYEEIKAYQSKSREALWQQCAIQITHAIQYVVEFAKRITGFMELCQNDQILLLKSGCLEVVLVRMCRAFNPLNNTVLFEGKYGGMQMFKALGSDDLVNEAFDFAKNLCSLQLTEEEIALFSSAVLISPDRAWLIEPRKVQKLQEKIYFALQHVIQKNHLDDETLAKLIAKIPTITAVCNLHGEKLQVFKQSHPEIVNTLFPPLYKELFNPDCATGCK
Sequence of Peroxisome proliferator-activated receptor gamma (Homo sapiens) (P37231 whole entry, looked up, the tested form may be a part): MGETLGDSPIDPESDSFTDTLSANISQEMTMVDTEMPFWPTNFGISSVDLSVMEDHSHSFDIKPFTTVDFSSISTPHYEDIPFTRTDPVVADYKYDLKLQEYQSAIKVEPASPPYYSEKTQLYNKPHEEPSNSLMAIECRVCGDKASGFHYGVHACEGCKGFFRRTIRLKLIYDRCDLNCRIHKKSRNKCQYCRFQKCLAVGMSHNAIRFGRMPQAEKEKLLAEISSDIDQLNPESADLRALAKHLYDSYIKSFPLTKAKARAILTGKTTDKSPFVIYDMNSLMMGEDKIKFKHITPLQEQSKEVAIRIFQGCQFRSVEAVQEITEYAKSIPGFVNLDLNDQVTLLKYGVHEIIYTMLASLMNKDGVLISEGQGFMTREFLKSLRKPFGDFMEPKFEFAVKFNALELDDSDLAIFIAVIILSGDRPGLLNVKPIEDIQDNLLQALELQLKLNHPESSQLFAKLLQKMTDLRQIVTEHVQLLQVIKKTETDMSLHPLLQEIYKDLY
Sequence of human RAR-related Orphan Receptor gamma (RORg), RORC (gene 6097) (P51449 whole entry, looked up, the tested form may be a part): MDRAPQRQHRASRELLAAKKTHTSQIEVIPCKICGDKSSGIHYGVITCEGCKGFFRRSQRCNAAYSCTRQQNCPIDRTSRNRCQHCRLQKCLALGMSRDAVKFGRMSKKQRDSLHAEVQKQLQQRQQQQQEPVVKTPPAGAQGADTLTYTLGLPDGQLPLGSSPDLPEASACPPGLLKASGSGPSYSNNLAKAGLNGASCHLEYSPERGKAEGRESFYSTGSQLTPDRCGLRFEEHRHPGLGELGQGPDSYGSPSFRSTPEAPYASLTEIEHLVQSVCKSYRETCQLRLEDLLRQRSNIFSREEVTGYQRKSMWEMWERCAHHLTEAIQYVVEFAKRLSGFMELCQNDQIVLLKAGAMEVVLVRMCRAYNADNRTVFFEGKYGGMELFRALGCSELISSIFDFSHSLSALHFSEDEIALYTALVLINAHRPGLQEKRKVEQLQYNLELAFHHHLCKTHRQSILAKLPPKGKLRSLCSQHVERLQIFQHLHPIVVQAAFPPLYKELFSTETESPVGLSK
Sequence of human Retinoid X Receptor beta (RXRb), RXRB (gene 6257) (P28702 whole entry, looked up, the tested form may be a part): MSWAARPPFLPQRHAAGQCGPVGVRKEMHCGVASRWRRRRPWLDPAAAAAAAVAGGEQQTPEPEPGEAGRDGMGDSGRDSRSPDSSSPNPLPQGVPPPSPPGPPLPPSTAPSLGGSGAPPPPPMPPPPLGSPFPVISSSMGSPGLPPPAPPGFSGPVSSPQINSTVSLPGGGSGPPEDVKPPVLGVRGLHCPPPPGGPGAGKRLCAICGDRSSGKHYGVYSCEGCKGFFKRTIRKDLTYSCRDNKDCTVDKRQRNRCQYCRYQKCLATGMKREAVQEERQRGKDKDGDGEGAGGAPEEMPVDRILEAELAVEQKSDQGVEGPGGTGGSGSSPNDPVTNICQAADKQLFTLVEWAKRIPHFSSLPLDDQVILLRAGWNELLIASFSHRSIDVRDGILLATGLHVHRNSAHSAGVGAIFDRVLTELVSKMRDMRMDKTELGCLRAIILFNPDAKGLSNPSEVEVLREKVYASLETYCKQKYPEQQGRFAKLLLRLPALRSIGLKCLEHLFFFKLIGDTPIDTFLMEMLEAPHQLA
Sequence of Retinoic acid receptor RXR-alpha (Homo sapiens) (P19793 whole entry, looked up, the tested form may be a part): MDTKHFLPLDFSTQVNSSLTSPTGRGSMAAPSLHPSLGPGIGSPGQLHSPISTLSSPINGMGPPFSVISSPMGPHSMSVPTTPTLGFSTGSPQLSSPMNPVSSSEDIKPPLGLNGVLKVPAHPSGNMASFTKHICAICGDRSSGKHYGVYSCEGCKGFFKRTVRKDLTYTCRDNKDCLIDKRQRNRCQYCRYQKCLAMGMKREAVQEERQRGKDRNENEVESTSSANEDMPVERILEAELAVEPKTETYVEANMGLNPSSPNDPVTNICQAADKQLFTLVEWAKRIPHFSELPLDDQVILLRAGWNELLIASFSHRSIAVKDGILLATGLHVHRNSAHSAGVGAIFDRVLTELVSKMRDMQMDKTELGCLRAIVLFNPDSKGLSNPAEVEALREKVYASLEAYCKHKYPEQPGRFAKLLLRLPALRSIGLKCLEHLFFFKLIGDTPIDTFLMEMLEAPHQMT
Sequence of human Retinoic Acid Receptor gamma (RARg), RARG (gene 5916) (P13631 whole entry, looked up, the tested form may be a part): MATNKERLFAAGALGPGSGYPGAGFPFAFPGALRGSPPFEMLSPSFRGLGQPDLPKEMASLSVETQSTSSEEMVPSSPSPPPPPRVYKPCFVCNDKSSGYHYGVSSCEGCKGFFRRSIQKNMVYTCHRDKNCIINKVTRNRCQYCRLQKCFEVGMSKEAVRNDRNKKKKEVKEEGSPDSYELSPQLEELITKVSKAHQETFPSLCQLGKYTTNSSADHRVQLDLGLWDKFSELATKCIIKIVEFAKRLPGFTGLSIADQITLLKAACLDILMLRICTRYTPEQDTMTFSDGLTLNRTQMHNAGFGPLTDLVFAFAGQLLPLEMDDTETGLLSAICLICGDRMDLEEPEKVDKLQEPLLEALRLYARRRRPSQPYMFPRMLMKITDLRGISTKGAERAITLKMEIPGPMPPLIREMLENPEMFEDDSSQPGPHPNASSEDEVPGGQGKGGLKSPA
Sequence of Cellular tumor antigen p53 (Homo sapiens) (P04637 whole entry, looked up, the tested form may be a part): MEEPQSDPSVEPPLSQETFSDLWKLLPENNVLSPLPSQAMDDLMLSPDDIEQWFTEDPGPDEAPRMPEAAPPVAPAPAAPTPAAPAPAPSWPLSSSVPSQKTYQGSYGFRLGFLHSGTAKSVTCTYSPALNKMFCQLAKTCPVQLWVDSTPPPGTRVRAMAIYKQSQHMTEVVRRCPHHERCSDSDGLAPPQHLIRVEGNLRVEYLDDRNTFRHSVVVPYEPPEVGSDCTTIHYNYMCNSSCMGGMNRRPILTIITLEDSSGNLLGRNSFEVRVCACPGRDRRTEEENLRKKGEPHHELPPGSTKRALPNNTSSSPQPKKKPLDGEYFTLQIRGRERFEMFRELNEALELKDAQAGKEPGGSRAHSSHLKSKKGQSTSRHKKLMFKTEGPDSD
Sequence of human Peroxisome Proliferator-activated Receptor alpha (PPARa), PPARA (gene 5465) (Q07869 whole entry, looked up, the tested form may be a part): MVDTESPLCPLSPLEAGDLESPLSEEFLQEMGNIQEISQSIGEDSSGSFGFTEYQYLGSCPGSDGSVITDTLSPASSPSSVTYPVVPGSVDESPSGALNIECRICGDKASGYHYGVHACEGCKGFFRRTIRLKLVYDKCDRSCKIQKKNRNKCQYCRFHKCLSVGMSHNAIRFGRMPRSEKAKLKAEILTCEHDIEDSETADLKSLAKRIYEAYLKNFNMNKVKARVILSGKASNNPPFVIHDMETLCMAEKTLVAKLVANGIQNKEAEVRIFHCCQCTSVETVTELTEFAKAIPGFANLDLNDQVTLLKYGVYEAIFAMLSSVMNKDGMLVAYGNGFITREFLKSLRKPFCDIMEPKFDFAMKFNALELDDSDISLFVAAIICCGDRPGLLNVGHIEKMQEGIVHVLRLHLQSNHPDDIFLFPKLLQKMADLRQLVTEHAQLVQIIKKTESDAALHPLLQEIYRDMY

O=NN1CCCCCCC1
active: [1] 114 µM
inactive: [2] | [3] | [4] | [5] | [6] | [7]

OCCN(CCO)CCO
inactive: [1] | [2] | [8] | [9] | [10] | [11] | [12] | [13] | [6] | [7]

O=c1[nH]c2ccccc2n1C1CCN(CCCC(c2ccc(F)cc2)c2ccc(F)cc2)CC1
inactive: [2] | [3] | [5] | [6]
active: [1] 3.15 µM

O=S1OC[C@@H]2[C@H](CO1)[C@]1(Cl)C(Cl)=C(Cl)[C@@]2(Cl)C1(Cl)Cl (some centres not stated)
inactive: [1] | [3] | [14] | [15] | [16] | [6] | [7]
active: [2] 100 µM | [5] 4.5 µM

CC(C)[C@H](C(=O)OC(C#N)c1cccc(Oc2ccccc2)c1)c1ccc(OC(F)F)cc1 (some centres not stated)
inactive: [1] | [2] | [3] | [4] | [6]
active: [5] 0.693 µM

Cc1cc(C(F)(C(F)(F)F)C(F)(F)F)ccc1NC(=O)c1cccc(I)c1C(=O)NC(C)(C)CS(C)(=O)=O
active: [5] 1.13 µM
inactive: [1] | [2] | [3] | [14] | [15] | [16] | [6]

O=[N+]([O-])c1c2ccccc2cc2ccccc12
inactive: [2] | [3] | [14] | [15] | [13] | [6]
active: [1] 5 µM | [4] 1.27 µM | [5] 4.7 µM | [7] 5.12 µM

C=C(C)C(=O)OCC(CC)CCCC (configuration not stated)
inactive: [1] | [2] | [3] | [4] | [5] | [6] | [7]

CC(C)O.CC(C)O.OCCN(CCO)CCO.OCCN(CCO)CCO.[Ti]
inactive: [1] | [2] | [8] | [9] | [17] | [10] | [11] | [14] | [12] | [5] | [13] | [6] | [7]

C#C[C@]1(O)CC[C@H]2[C@@H]3CCC4=CC(=O)CC[C@]4(C)[C@H]3CC[C@@]21C
inactive: [1] | [2] | [3] | [18] | [6]

C=CC(Cl)CCl (configuration not stated)
active: [1] 20.2 µM | [8] 0.0174 µM | [5] 27.2 µM
inactive: [2] | [19] | [9] | [17] | [10] | [11] | [15] | [12] | [4] | [16] | [13] | [6]

C=CC(F)(C(F)(F)F)C(F)(F)C(F)(F)F (configuration not stated)
inactive: [1] | [2] | [3] | [14] | [15] | [4] | [16] | [6] | [7]

O=C=Nc1ccc(Cl)cc1
inactive: [1] | [2] | [3] | [14] | [4] | [5] | [18] | [7]

O=C1C[C@@H]2OCC=C3CN4CC[C@]56c7ccccc7N1[C@H]5[C@H]2[C@H]3C[C@H]46
inactive: [1] | [2] | [3] | [4] | [5] | [16] | [6]

Oc1c(Br)cc(Br)cc1Br
inactive: [8] | [17] | [20] | [11] | [14] | [15] | [16] | [13] | [6] | [7]
active: [1] 26.9 µM | [2] 57.1 µM | [9] 31.4 µM | [10] 13.3 µM | [12] 27.4 µM | [4] 11.9 µM | [5] 7.95 µM

CC(C)[C@@H](Nc1ccc(C(F)(F)F)cc1Cl)C(=O)OC(C#N)c1cccc(Oc2ccccc2)c1 (some centres not stated)
active: [1] 17.1 µM | [4] 5.11 µM | [5] 0.51 µM
inactive: [2] | [3] | [14] | [15] | [16]

O=C(NC(=O)c1c(F)cccc1F)Nc1cc(Cl)c(F)c(Cl)c1F
inactive: [1] | [2] | [3] | [15] | [4] | [5] | [16] | [18]
